Consider 100 compounds from PubChem BioAssay AID588675 (Johns Hopkins Ion Channel Center, 2011).

SMILES strings stand for the structures. Hit rate of the full screen: of about 310,000 compounds, about 1,900 (0.61%) were called active.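 The calls were made as follows: active = plate-corrected calcium response at least 3 library SD above typical, normal starting fluorescence, not activating the receptor alone; inactive = the rest.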 This excerpt belongs to a sample that is enriched for actives.

Mas-related G-protein coupled receptor member X1 (Homo sapiens), sequence (Q96LB2 whole entry, looked up): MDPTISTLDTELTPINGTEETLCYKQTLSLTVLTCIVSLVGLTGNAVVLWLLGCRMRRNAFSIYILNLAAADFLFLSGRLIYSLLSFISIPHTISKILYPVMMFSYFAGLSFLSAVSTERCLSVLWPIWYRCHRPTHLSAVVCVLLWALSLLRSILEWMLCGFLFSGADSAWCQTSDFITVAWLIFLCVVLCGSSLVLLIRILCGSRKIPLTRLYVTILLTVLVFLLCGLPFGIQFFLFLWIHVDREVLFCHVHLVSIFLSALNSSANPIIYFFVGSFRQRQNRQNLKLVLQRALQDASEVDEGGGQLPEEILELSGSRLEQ

The assay has as its target Mas-related G-protein coupled receptor member X1 (Homo sapiens) (UniProt Q96LB2). The experiment in a line: positive allosteric modulators of MrgX1, primary screen, HEK293 cells, Fluo-4 calcium flux (AID 588675).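 Also: compound read alongside a low EC10 to EC30 dose of BAM8-22 agonist.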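 As to B-score: peak minus trough fluorescence over baseline measured at the second addition.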 To be noted: MrgX1-HEK293, Fluo-4 calcium flux, FDSS, at 10 µM; hits give high values.
`Cc1oc(-c2ccccc2F)nc1CS(=O)CC(=O)NCCN1CCCCC1C` (stereo not given): the B-score result was “inactive”. As for `COc1ccc(Nc2ncnc3ccc(Br)cc23)c(OC)c1`, the entry is “inactive”; as for `CC1(C)C=Cc2c(ccc3c2OC[C@@H](c2ccc(O)cc2O)C3)O1`, “inactive”. As for `COC(CNC(=O)Cn1ncc2ccsc2c1=O)OC`, the entry is “inactive”. In the case of `COc1ccc(OC)c2sc(NC(=O)C3COc4ccccc4O3)nc12` (stereo not given), the B-score result was “inactive”.

For the compound `C#CCOCCOCCOCCNc1nc(N2CCN(C(=O)[C@H](CCCCN)n3cc(CCC(=O)O)nn3)CC2)nc(N2CCN(C(=O)[C@H](CCCCN)n3cc(CC(C)O)nn3)CC2)n1` (stereo not given in full), the B-score entry was “inactive”. On to `COc1cccc(NC(=O)NCCN2CCCCC2)c1`, for which the B-score result is “inactive”. In the case of `CC(/C=C/c1ccccc1)=N\NC(=O)C1CC1(C)c1ccccc1` (stereo not given), the B-score entry was “inactive”.

In the case of `Cc1ccc2c(c1)C1CN(C)CCC1N2S(=O)(=O)c1ccc(Oc2ccc([N+](=O)[O-])cc2)cc1` (stereo not given), the B-score entry is “inactive”.

For `COC(=O)C1=C(C)N(C)C(=S)NC1c1cc(OC)ccc1OC` (stereo not given), the B-score entry is “inactive”. On to `O=C(NCc1cccs1)C1CCN(S(=O)(=O)c2ccc3c(c2)OCCO3)CC1`, for which the B-score entry was “inactive”. As for `CCN(CC(=O)Nc1ccccc1OC)C(=O)Cn1cnc2ccccc2c1=O`, the B-score result is “inactive”. As for `CC[C@H](C)[C@@H](C(=O)N1CCNCC1)n1cc([C@@H](N)Cc2ccc(O)cc2)nn1`, the entry is “inactive”. To `CCn1cc(C(=O)NC2CCCCCC2)c(=O)c2cc(S(=O)(=O)N3CCCCC3)ccc21` belongs “inactive”; to `CCOc1ccccc1NS(=O)(=O)c1c[nH]c(C(=O)OC)c1`, “inactive”; to `Clc1ccc(Cn2ncc3c(NCc4cccnc4)ncnc32)cc1`, “inactive”. For `Cc1ccc(-n2cnc3ncnc(-c4ccccc4)c32)cc1`, the B-score is 7.18 (active). As for `CC(C)Nc1nnc(SCC(=O)/C=C2\N(C)c3ccccc3C2(C)C)s1`, the entry is “inactive”; as for `COc1ccc(C(=O)N2CC3(C)CC2CC(C)(C)C3)cc1OC` (stereo not given), “inactive”; as for `COc1cc(OC)c(-n2cc(-c3ccc(Cl)cc3)[nH]c2=O)cc1Cl`, “inactive”. Take `Nc1nc(SC23CC4CC(CC(C4)C2)C3)ns1`: the B-score entry was “inactive”.

On to `CC[N+](C)(CC)CCC[n+]1c(-c2ccccc2)c2cc(N)ccc2c2ccc(N)cc21`, for which the B-score result was “inactive”. As for `Cc1cc(N2C(=O)c3ccc(C(=O)NCc4ccccc4)cc3C2=O)no1`, the B-score result was “inactive”. For `Cc1occc(=O)c1OCc1ccc(F)cc1`, the B-score entry is “inactive”. In the case of `O=C(Oc1ccc(C(=S)N2CCOCC2)cc1)c1ccc(F)cc1`, the B-score is 12.3 (active).

With `C/C(=N\NC(=O)c1ccoc1C)c1ccccc1O`, the B-score result was “inactive”. As for `COC(=O)c1c(NC(=O)CSc2nncs2)sc2c1CCCCC2`, the entry is “inactive”. Regarding `Cc1ccc(S(=O)(=O)NC(=O)COc2ccccc2C)cc1`, the B-score result is “inactive”. With `Cc1nn(C(=O)c2ccoc2C)c(N)c1-c1ccccc1`, the B-score is 15.4 (active). `O=C(c1ccc(OC2CCN(C(=O)c3cccnc3)CC2)cc1)N1CCCCCC1`: the B-score was 6.62 (active). On to `O=C(CCc1[nH]c2ccccc2c1Sc1ccccc1)N(CCO)CCO`, for which the B-score result was “inactive”. `CC1=C(C/C=C(\C)CCCC(C)CCCC(C)CCCC(C)C)C(=O)c2ccccc2C1=O` (stereo not given): the B-score result is “inactive”. Regarding `C=CCOc1ccccc1NC(=O)CN1C(=O)CNC1=O`, the B-score entry is “inactive”.

Take `O=C1C(Cc2ccc(O)cc2)NC(=S)N1Cc1ccccc1` (stereo not given): the B-score was 9.49 (active). Take `Cc1ccc(S(=O)(=O)n2nc(OC(=O)C(C)(C)C)cc2N)cc1`: the B-score result is “inactive”. As for `CCC(C)c1ccc(O)c(/C=N/O)c1` (stereo not given), the B-score is 6.88 (active). Consider `COC(=O)Cc1[nH]n(-c2nc3ccccc3s2)c(=O)c1C(C)=Nc1ccc(OC)cc1`, for which the B-score entry is “inactive”. `Cn1c(-c2sccc2OCc2cccc(C(F)(F)F)c2)n[nH]c1=S`: the B-score entry was “inactive”.

On to `CC1CCN(c2ccc(-c3ccc(NC(=O)c4ccco4)cc3)nn2)CC1`, for which the B-score entry was “inactive”. Take `CCOc1ccc(NC(=O)N2CCN(CC)CC2)cc1`: the B-score entry is “inactive”. To `COc1cccc(NC(=O)CSc2nnc(Cc3ccc(OC)c(OC)c3)o2)c1` belongs 10.7 (active). With `O=C(O)CCN=C1CCc2ccccc2N1`, the B-score entry is “inactive”. With `Cc1cccc(NC(=O)C(C)N2C(=O)C3C4CC(C(Br)C4Br)C3C2=O)c1` (stereo not given), the B-score is 9.03 (active). With `Cc1occc1C(=O)Nc1nnc(C2CCCCC2)s1`, the B-score entry is “inactive”.

In the case of `Cc1ccc(NC(=O)c2cc3ccccc3o2)cc1`, the B-score result was “inactive”. To `CN1/C(=C\C=C2\N=C(c3ccc(F)cc3)OC2=O)C(C)(C)c2ccccc21` belongs 19.6 (active); to `CCOC(=O)c1cnc2ccc(F)cc2c1Nc1ccc2c(c1)OCCO2`, “inactive”; to `Cc1ccc(SCC(=O)c2cc(C)c(OC(=S)N(C)C)c(C)c2)cc1`, “inactive”. Regarding `Cn1c(=O)[nH]c(=O)c2c1nc(CN1CCN(c3ccccc3F)CC1)n2CCc1ccccc1`, the B-score entry was “inactive”. As to `Cc1ccc(S(=O)(=O)N2CCOCC2)cc1C(=O)Nc1ccccc1N1CCCC1`, the B-score result was “inactive”.

On to `Cc1csc(=NC(=O)c2ccccc2)n1CCO`, for which the B-score entry is “inactive”. On to `Cn1nc(C(F)(F)F)c(-c2ccc(F)cc2)c1NC(=O)CSCC(=O)O`, for which the B-score result was “inactive”.

As for `CCOc1ccc(NC(=O)C(C)N2C(=O)c3ccccc3C2=O)cc1` (stereo not given), the B-score entry was “inactive”.

Take `Cc1[nH]n(-c2ccc(Cl)cc2)c(=O)c1/C=N/n1c(C)nc2ccccc2c1=O`: the B-score is 11.4 (active). Consider `N#CCC(=O)NC1CCC(CC2CCC(NC(=O)CC#N)CC2)CC1` (stereo not given), for which the B-score entry is “inactive”.

On to `Cc1ccc2c(C)c(C(=O)N(C)Cc3ccncn3)oc2c1C`, for which the B-score result was “inactive”. Turning to `Cc1c(C(=O)N2CC(C)OC(C)C2)sc2nc(-c3ccccc3)cn12` (stereo not given), the B-score entry was “inactive”. Take `COc1cc2c(cc1OC)C(c1ccccc1Br)NC(=O)C2` (stereo not given): the B-score result was “inactive”. As for `CCCC1CCC(=NNC(=S)NCCc2ccccc2)CC1` (stereo not given), the entry is “inactive”; as for `CC1CN(S(=O)(=O)c2cccc(C(F)(F)F)c2)CN1C(=O)N1CCOCC1` (stereo not given), “inactive”. Take `Cc1ccc2nc(Nc3ccccc3O)nc(-c3ccccc3)c2c1`: the B-score result was “inactive”. Regarding `O=C(Oc1ccc(Br)cc1C(=S)N1CCOCC1)c1cccc([N+](=O)[O-])c1`, the B-score result is “inactive”. Regarding `COc1ccc(Cl)cc1NC(=O)CCS(=O)(=O)c1ccc(Br)cc1`, the B-score entry was “inactive”. As to `COc1ccc(CCNc2nc3ccc(C)cc3n3cnnc23)cc1OC`, the B-score entry is “inactive”.

Regarding `Clc1ccc(Nc2ncnc3c2nnn3Cc2ccccc2)cc1`, the B-score result was “inactive”. Regarding `CCN(CC(=O)NCc1cccs1)C(=O)c1cccc(S(=O)(=O)Nc2ccccc2OC)c1`, the B-score result was “inactive”. For `COc1ccccc1CCNS(=O)(=O)c1cn(C)nc1C`, the B-score result is “inactive”. For `C=CCn1cc(Cl)cc(C(=O)Nc2ccccc2)c1=O`, the B-score entry is “inactive”. Regarding `CCOc1ccc(OCC)c(NC(=O)CSc2nnc(Cn3cnc4ccccc43)n2C)c1`, the B-score result was “inactive”.

On to `Cc1ccc(C2C3=C(Nc4[nH]n(-c5ccccc5)c(=O)c42)c2ccccc2C3=O)cc1` (stereo not given), for which the B-score result was “inactive”. Consider `O=C(NCC(=O)N1CCC2(CC1)NCCc1[nH]cnc12)c1ccc(Br)cc1`, for which the B-score entry is “inactive”. Regarding `Cc1ccc(C(=O)Oc2ccc(C(=S)N3CCOCC3)cc2)cc1`, the B-score entry is “inactive”. To `COC(=O)c1c(NC(=O)CN(c2ccc(C)c(C)c2)S(C)(=O)=O)sc2c1CCCC2` belongs 11.7 (active). For `CC(C)=CCC/C(C)=C/C(=O)O`, the B-score entry was “inactive”.

Regarding `C/C(=N\Nc1ncc(Cl)cc1Cl)c1cccs1`, the B-score was 8.26 (active). As to `CC1CCC(CN2CCN=C2N(C)C)CC1` (stereo not given), the B-score entry is “inactive”. Take `Cc1ccc(OC(=O)c2cc3ccccc3o2)cc1`: the B-score is 6.5 (active). For `CS(=O)(=O)c1ccc2c(c1)SC1=NC(=O)/C(=C/c3ccco3)C(=N)N12`, the B-score result was “inactive”. On to `O=C(O)C1=CCCN(CCON=C(c2ccccc2)c2ccccc2)C1`, for which the B-score entry was “inactive”. As for `O=C1CCC([N+](=O)[O-])C(c2ccccc2Br)N1` (stereo not given), the B-score is 8.17 (active). For `S=c1nc(C23CC4CC(CC(C4)C2)C3)nc2sccn12`, the B-score entry is “inactive”. For `Cc1ccc(C2=N/C(=C\c3ccc(OS(=O)(=O)c4ccc(C)cc4)cc3)C(=O)O2)cc1`, the B-score entry was “inactive”. As for `COc1ccc(Nc2nc(=O)[nH]nc2C)cc1`, the B-score result is “inactive”. To `CC(OC(=O)CNS(=O)(=O)/C=C/c1ccccc1)C(=O)Nc1ccc(S(=O)(=O)N2CCCC2)cc1` (stereo not given) belongs “inactive”; to `C=C(C)c1cccc(C(C)(C)NC(=O)NCCN(CC)CC)c1`, “inactive”; to `CCc1cc2c(=O)c(-c3nc4ccccc4n3C)c(CCCC(=O)O)oc2cc1OC(=O)C(C)(C)C`, “inactive”. To `COc1ccccc1-n1nnnc1S(=O)(=O)Cc1ccc(Cl)cc1` belongs “inactive”.

On to `Cn1c(=O)c2c(nc(N/N=C/c3cccs3)n2Cc2ccc(Br)cc2)n(C)c1=O`, for which the B-score result was “inactive”. Turning to `O=C(C[C@H]1C(=O)N(c2ccc(F)c(F)c2)C[C@@H]1Cc1ccccc1)Nc1ccccc1`, the B-score result is “inactive”. For the compound `COc1ccc(NC(=O)c2cc(-c3ccc(C)o3)nc3ccccc23)cc1`, the B-score is 8.06 (active).

`CCOc1cc(C(=O)Nc2ccc(S(=O)(=O)Nc3cnc4ccccc4n3)cc2)cc(OCC)c1OCC`: the B-score result was “inactive”. As for `Cc1csc(=Nc2ccccc2)n1CCO`, the entry is “inactive”. With `COc1ccc(C(=O)NCc2nnc(SCC(=O)Nc3cccc(OC)c3)o2)cc1`, the B-score result is “inactive”.

Take `C/C(=N\NC(=O)CC(C)C)c1c(C(F)(F)F)[nH]n(-c2nc3ccccc3s2)c1=O`: the B-score entry is “inactive”. As for `COc1cccc(-c2cnc(OC(C)(C)C)nc2OC(C)(C)C)c1`, the figure is 6.93 (active); as for `COc1ccc(Cc2nnc(SCC(=O)Nc3ccc(C)c(C)c3)o2)cc1OC`, “inactive”.

For the compound `Cn1cnnc1Sc1ccc(S(C)(=O)=O)cc1[N+](=O)[O-]`, the B-score is 12.1 (active). In the case of `COc1ccc(C2=CC(c3cccc(OC)c3)n3nnnc3N2)cc1` (stereo not given), the B-score result was “inactive”. With `CCc1ccc(N(CC(=O)Nc2sc3c(c2C(=O)OC)CCCC3)S(C)(=O)=O)cc1`, the B-score was 8.16 (active).

Regarding `CCOc1ccc2nc(/N=C/c3nc(-c4ccccc4)oc3O)sc2c1`, the B-score is 18.1 (active).
